Source: PubChem (National Center for Advancing Translational Sciences (NCATS))
G9a inh = G9a (human) methyltransferase inhibition | Potency, µM (highest dose often 102 µM), without a hit: at the highest dose activity, negative = inhibition, most hits filed as inhibitors | Q96KQ7 | G9a H3K9 monomethylation, AlphaScreen, 2 h | AID 504332 | 8.8% of 350,000 active; further: on the % scale 0 is the no-effect control and ±100 the full control effect; nearly all actives have a fitted effect of over 75% in size
Target sequence (Q96KQ7 913-1193 limits assumed): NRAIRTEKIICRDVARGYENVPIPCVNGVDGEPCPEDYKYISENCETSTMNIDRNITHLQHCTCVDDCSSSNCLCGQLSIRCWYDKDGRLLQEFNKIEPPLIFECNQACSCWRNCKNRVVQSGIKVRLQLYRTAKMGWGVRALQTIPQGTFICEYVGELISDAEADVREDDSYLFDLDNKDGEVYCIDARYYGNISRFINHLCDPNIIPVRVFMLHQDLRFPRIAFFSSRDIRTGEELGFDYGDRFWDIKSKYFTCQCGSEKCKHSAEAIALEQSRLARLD
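Readings reflect AlphaScreen signal from monomethyl-H3K9 antibody detection. HMT at 20 nM; substrate b-H3K9 500 nM; cofactor SAM 20 uM; 2 h RT reaction; compounds tested as titrations in qHTS with 15 min preincubation.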
BAZ2B inh = BAZ2B (human) inhibition. Q9UIF8. AlphaScreen BAZ2B-H3K14Ac peptide displacement. 4.4% of 360,000 active. Potency, µM (doses to about 114 µM), without a hit: at the highest dose activity change, negative = inhibition, usual class: inhibitors; further: on the % scale 0 is the no-effect control and ±100 the full control effect; nearly all actives have a fitted effect of over 60% in size
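Multi-concentration screen (max 110 uM) measuring displacement of acetylated histone H3 peptide from BAZ2B by AlphaScreen, using 50 nM protein, 50 nM peptide and 10 ug/mL streptavidin donor plus Ni-chelate acceptor beads.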
JMJD2A Tudor = inhibitors of human JMJD2A Tudor domain; Potency, µM (doses to about 114 µM), without a hit: at the highest dose activity change, negative = inhibition, most hits filed as inhibitors; O75164; AlphaScreen JMJD2A-Tudor / H3K4me3 peptide binding; AID 504339; 4.4% of 390,000 active; further: on the % scale 0 is the no-effect control and ±100 the full control effect; nearly all actives have a fitted effect of over 50% in size
GLS inh = glutaminase GLS (human) inhibition | GLS enzymatic activity, qHTS titration | Potency, µM (doses to about 45.5 µM), inactives show at the highest dose activity change, negative = inhibition, actives largely listed as inhibitors | AID 624170 | 0.21% of 410,000 active | O94925; further: on the % scale 0 is the no-effect control and ±100 the full control effect
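Enzyme dispensed in phosphate buffer (45 mM, pH 8.2, 0.02% Tween-20), compounds pinned in, then 1 mM L-glutamine solution and the glutamate oxidase–HRP–Amplex Red mix added; fluorescence read immediately and again after 30 min at room temperature.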
HP1b binding inh = HP1-beta chromodomain-methylated histone interaction inhibition; AID 540317; AlphaScreen HP1-beta / biotin-H3K9me3 peptide binding; 0.56% of 390,000 active; Potency, µM (doses to about 114 µM), for the others: at the top dose activity change, negative = inhibition, hits mostly inhibitors; P83916; further: nearly all actives have a fitted effect of over 70% in size
Target sequence (P83916 whole entry, looked up): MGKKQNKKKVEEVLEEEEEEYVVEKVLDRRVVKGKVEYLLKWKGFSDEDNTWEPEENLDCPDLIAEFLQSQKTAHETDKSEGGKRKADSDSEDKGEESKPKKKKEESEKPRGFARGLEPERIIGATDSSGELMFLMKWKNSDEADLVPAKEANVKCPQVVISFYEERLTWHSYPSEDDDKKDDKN
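AlphaScreen: HP1-beta (50 nM) preformed 30 min with biotin-H3(1-18)K9me3 peptide (50 nM) in PBS pH 7.4, 0.01% Tween-20. Compound added for 30 min at RT, then streptavidin donor/nickel chelate acceptor beads (10 ug/mL) for 30 min.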
Numbers without * were called inactive; ? = inconclusive; . = not tested or not shown; [ ] = dose if it differs, or a comment. Sampled rows, rich in hits. Any-hit rate of the full collection: about 10%. The call rests on the fitted dose curve; in most records, active means well fitted curve in the direction sought with a large enough effect; inconclusive means small, poorly fitted or top-dose-only effect, or another doubt; inactive means no such curve, though single readings can be large; an effect the other way counts as inactive or inconclusive. Potency means the concentration at half of the fitted maximal effect.

SMILES	G9a inh	BAZ2B inh	JMJD2A Tudor	GLS inh	HP1b binding inh
CCn1c(N)c(C(N)=O)sc1=S	?	-0.5%	-12.2%	1.1%	-38.9%
CCS(=O)(=O)N1CCC(C(=O)Nc2cccc(F)c2)CC1	0.8%	3.4%	4.1%	0.1%	50.8%
COc1cc(/C=C(\C#N)c2nc3ccccc3o2)ccc1O	.	44.7µM*	?	0.0%	-8.8%
CCOC(=O)c1ccc(NC(=O)c2c(NCc3sccc3C)sc3c2CCCCC3)cc1	8.91µM*	44.7µM*	56.2µM*	-11.4%	-7.6%
CCC(=O)NCc1ccc2[nH]c(C)cc2c1	35.5µM*	-15.8%	-17.9%	14.1%	32.3%
CCN1CCOC(=O)C1CC(=O)Nc1cc(Cl)ccc1OC (configuration not stated)	7.94µM*	-10.8%	-24.3%	0.8%	1.7%
COc1ccc(CN2CCN(Cc3ccc(C)cc3)CC2)c(OC)c1	50.1µM*	22.4µM*	3.16µM*	-6.0%	?
COCCCNC(=O)COc1ccc(Br)cc1Cl	19.7%[59 µM]	-5.3%	-6.3%	1.2%	27.4%
Cc1cccc(NC2SC(=O)NC2=O)c1 (configuration not stated)	50.1µM*	?	?	1.8%	-0.1%
Cc1ccc(NC(=O)c2ccc(CN3C(=O)CCn4nc(C)cc43)cc2)c(Cl)c1	-29.1%[59 µM]	-5.6%	-3.4%	-11.9%	37.3%
COc1ccc(C(=O)NC2CCCc3ccccc32)cc1[N+](=O)[O-] (configuration not stated)	7.9%	-26.5%	-14.7%	-17.5%	22.5%
CCn1c(SCC(=O)N2CCOCC2)nc2sc3c(c2c1=O)CCCC3	?	2.9%	-7.4%	-15.6%	28.3%
Cc1cccc(C(=O)NCC(=O)NCC(c2cccs2)N2CCOCC2)c1 (configuration not stated)	-1.0%[0.501 µM]	7.7%	-9.7%	7.2%	16.8%
COc1ccc(-c2nc(CN3CCC(C(=O)NCCCOC(C)C)CC3)c(C)o2)cc1OC	8.91µM*	-7.9%	-18.5%	3.8%	26.6%
O=C1NN(c2ccccc2)C(=O)/C1=C/c1ccc(Sc2cccc3ccccc23)o1	31.6µM*	10µM*	?	-22.8%	?
Oc1ccc(N2CCN(Cc3nc4ccccc4[nH]3)CC2)cc1	11.2µM*	-34.7%	50.1µM*	9.1%	?
COc1cccc(CNC(=O)CN2CCCN(Cc3ccccc3)S2(=O)=O)c1	3.6%[59 µM]	2.3%	0.7%	-0.2%	30.0%
COC(=O)C1Cc2c([nH]c3ccccc23)CN1 (configuration not stated)	39.8µM*	-31.6%	-29.5%	11.5%	23.3%
CC(C)CCOC(=O)C[N+](C)(C)CCOC1CC2CCC1(C)C2(C)C (configuration not stated)	-4.0%	-12.7%	-19.8%	-1.1%	37.6%
c1coc(-c2nc3ccccn3c2Nc2ccc3c(c2)OCCO3)c1	12.6µM*	44.7µM*	56.2µM*	9.3%	?
O=c1ccc(NS(=O)(=O)c2ccccc2Cl)cn1Cc1ccc(Cl)c(Cl)c1	28.2µM*	56.2µM*	-24.7%	59.2%	17.2%
CCOc1cc(C2C(C(N)=O)=C(C)Nc3ncnn32)cc(Br)c1O (configuration not stated)	-6.4%[59 µM]	-12.3%	-11.5%	20.4%	23.7%[57 µM]
Cc1ccc(NC(=O)CCC(=O)OCC(F)(F)C(F)F)cc1	11.2%[12.7 µM]	-5.6%	?	-1.4%	21.4%
CCOc1ccccc1N1CC(C(=O)N2CCc3ccccc3C2)CC1=O (configuration not stated)	29.1%[12.7 µM]	-7.7%	28.2µM*	?	-9.5%
CC(=O)Nc1ccc(Nc2nc(-c3sc(NC(C)=O)nc3C)cs2)cc1	50.1µM*	50.1µM*	?	43.7%	-12.6%
SMILES	G9a inh	BAZ2B inh	JMJD2A Tudor	GLS inh	HP1b binding inh
C=CCN(C(=O)CSc1nc2c(sc3ccccc32)c(=O)n1CCN(CC)CC)c1ccccc1	44.7µM*	?	?	-1.6%	-8.9%
Cc1ccc(NC(=O)CSc2nnc(-c3ccccn3)n2N)c(Br)c1	1.0%	12.6µM*	?	-2.5%	26.5%
Cc1cccc(CN2CCN(CC(=O)NCc3ccc(Cl)cc3)C2=O)c1	-3.5%[59 µM]	-5.9%	-10.3%	4.6%	22.4%
COc1ccc(NS(=O)(=O)c2ccc(C)c(C(=O)NCc3cccnc3)c2)cc1	-11.3%	-3.4%	-20.1%	-4.1%	11.4%
Clc1ccc(OCCOCCOc2cccc3cccnc23)c(Br)c1	-7.4%[59 µM]	5.1%	1.1%	-1.8%	75.1%
CCOc1ccc(C(=O)CC(NCc2cccs2)C(=O)O)cc1 (configuration not stated)	25.1µM*	-26.1%	89.1µM*	3.1%	5.8%
CC1(NC(=O)CCc2nc3sc4c(c3c(=O)[nH]2)CCCC4)CCS(=O)(=O)C1 (configuration not stated)	50.1µM*	79.4µM*	?	-10.9%	-16.1%
CCCCn1c(=S)[nH]c2c(oc3ccc(Cl)cc32)c1=O	5.4%[59 µM]	5.6%	.	.	.
O=C(CC(c1ccc(F)cc1)c1ccco1)Nc1nccs1 (configuration not stated)	28.2µM*	?	-33.7%	0.1%	-17.7%
Cc1ccc(-c2nnn(CC(=O)N(Cc3ccccc3)C(C(=O)NC3CCCC3)c3ccncc3)n2)o1 (configuration not stated)	22.4µM*	-3.3%	-7.1%	-7.1%	47.7%
Cc1[nH]n(-c2ccccc2)c(=O)c1C(c1ccccc1[N+](=O)[O-])C(C#N)C#N (configuration not stated)	28.2µM*	?	?	-13.0%	2.5%
Cc1[nH]n(-c2ccccc2)c(=O)c1C(C[N+](=O)[O-])c1ccc(F)cc1 (configuration not stated)	44.7µM*	?	-31.8%	17.6%	7.7%
COc1ccc(CCNCCC(=O)Nc2c(C)cc(C)cc2C)cc1OC	4.8%[59 µM]	-6.2%	-21.3%	22.6%	16.6%
CCN(CC)/[N+]([O-])=N/Oc1cc(O/N=[N+](\[O-])N(C)C)c([N+](=O)[O-])cc1[N+](=O)[O-]	.	.	?	.	-5.3%
O=C(C=Cc1ccco1)c1cc(Cl)ccc1O	.	.	22.4µM*	10.5%	50.1µM*
C=CCn1c(CSCc2ccc(F)cc2)n[nH]c1=S	.	7.9%	-75.3%	-17.3%	1.1%
CN1CCN(C(=O)CCCN2C(=O)/C(=C/c3ccc(Cl)cc3)SC2=S)CC1	13.2%[12.7 µM]	?	?	2.8%	-10.0%
CCc1nc2ccc(C(=O)Nc3ccc(NC(C)=O)cc3)cc2nc1CC	-11.2%[59 µM]	4.8%	-14.1%	2.0%	2.6%
CSc1ccccc1NC(=O)CN(C)C(=O)Cn1c(=O)oc2ccccc21	50.1µM*	11.3%	-7.9%	-13.3%	-5.2%
Cc1cc(C(=O)CN2C(=O)c3ccccc3S2(=O)=O)c(C)n1CC1CCCO1 (configuration not stated)	50.1µM*	-34.4%	?	5.1%	-4.0%
